# Data as given in PMC12136788.
# The full ranking holds about 24,000 sequences; the median of “enrichment r” is about 0.99, and the highest 2% start at about 3.7. The list is a sample of the results.
# T1: UNK ZnF1-3 (human, UniProt Q9C0B0 31-174)
# T1 sequence: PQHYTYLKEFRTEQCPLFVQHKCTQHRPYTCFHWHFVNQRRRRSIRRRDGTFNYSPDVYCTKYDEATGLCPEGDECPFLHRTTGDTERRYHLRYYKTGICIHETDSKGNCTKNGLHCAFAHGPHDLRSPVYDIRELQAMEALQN
# B1: chr8:104075188:104075189:+_ENSG00000155097_ENST00000518738|hu_hu|motif|central (ssRNA)
# RNA: GGGAGUUCUACAGUCCGACGAUCCUUCCUAAACAAGGUGACAUUACACAGGUAACUGUCUUGGUCCUCUGAAAGAACAUUGCGGGACCUUGGAACUACCAUUUCGGCUAGUGUUUCAUACUGCUUAAUCCAGUCGUUGUGGUUCAACAGAGGAUUGAGCAUCA
# B2: chr8:122087627:122087628:-_ENSMUSG00000034189_ENSMUST00000036049|mus_hu|FALSE|FALSE (ssRNA)
# RNA: GGGAGUUCUACAGUCCGACGAUCUAGUUACAAAAUAAUACUUUUCAGUAGUCUUUCUUGAUGCACAUUUAAAAACCAGCACAACUCCUCUAGUGAAAUGGUCAAUUUCCCUUAAAAAACAACAUCUGAAAUUAUAAGACCUGACAACAGAGGAUUGAGCAUCA
# B3: chr3:132387698:132387699:+_ENSG00000081307_ENST00000264991|hu_hu|FALSE|FALSE (ssRNA)
# RNA: GGGAGUUCUACAGUCCGACGAUCUUGAACUUUACUUAAUCCUGCUUGAUGAGGUUGGAAGAAAAGUCUAUUCAUAUUGGCUAGUUCCACCUUGUCAUAAUCAAAGAGUAGCAACUUACCAAUGCCACAUCUUGUCAGCAUUUCCAACAGAGGAUUGAGCAUCA
# B4: chr6:40197388:40197389:+_ENSMUSG00000057716_ENSMUST00000061740|mus_mus|mus_mus_mus_hu_False|18_58 (ssRNA)
# RNA: GGGAGUUCUACAGUCCGACGAUCGAGACACUGGGGUGGAUUUAUUCCACCUCUGUUUGGGUGCUAGCCACUAAGACAGCUAUUUUGGGAUUCAUGGCCUUGAAUAUCAAGAGGGAAGGGACGAGAAUGGAAAGAGUCAAGAGUCAACAGAGGAUUGAGCAUCA
# B5: chr11:98549071:98549072:+_ENSMUSG00000017221_ENSMUST00000017365|mus_hu|FALSE|FALSE (ssRNA)
# RNA: GGGAGUUCUACAGUCCGACGAUCAUCCAGCUUGUCCAGGAACUCAUAGACCCGGGCGUGAUAAUAGUAACACUUUGCGGCUACAAGGUCUAGGGCCCGGCGGUUCUGAGUACUGAUCUUCUGCAUCAGAUCAUCAGAGAUCUUCAACAGAGGAUUGAGCAUCA
# B6: chr15:103023242:103023243:-_ENSMUSG00000009575_ENSMUST00000118152|mus_mus|motif|central (ssRNA)
# RNA: GGGAGUUCUACAGUCCGACGAUCAACUAGCAGCAUUGAUGAGGGGUUAAGGGAUUGGGGACAGAAACUCACCAAGGUCACGGAGUACUUCCAAACUUGGAAGUAGCUCAGUGAGGGCUAAAAAAACUUCGACUGAAGGUAUCCCAACAGAGGAUUGAGCAUCA
# B7: chr7:99968543:99968544:+_ENSMUSG00000030643_ENSMUST00000032879|mus_mus|FALSE|FALSE (ssRNA)
# RNA: GGGAGUUCUACAGUCCGACGAUCAAAGACCCUGAGUGAAUCUUCGGACUAGGCACGUCUUUCCCACUCCAGCGUUGCCAAUUAAAACAAUUUUGAACAGGAAAUCAUAAUCUUCCAUACUCAUUUACACAGCUGGUUUGGGAUCAACAGAGGAUUGAGCAUCA
# B8: chr4:56883625:56883626:-_ENSMUSG00000055296_ENSMUST00000068792|mus_mus|FALSE|FALSE (ssRNA)
# RNA: GGGAGUUCUACAGUCCGACGAUCUAUAGGCGUGCGCCACCACGCCCGGGUUUAAAAUGUGUAGACCAGGCUGGCCUCGAACUCGCGAUCCUCCUGCUUCUGCCUCCUUCAGCAAAUCCUACUGGCGUGCGCCACCACAACCAGCAACAGAGGAUUGAGCAUCA
# B9: 24016654_24036560_782_3pUTR_ENSMUSG00000024277_ENSMUST00000025127|mouse|control|control (ssRNA)
# RNA: GGGAGUUCUACAGUCCGACGAUCCGUUUCUAAAUCUUUGUCAGAUCUGGAUGCAGAGCCACUGGAUGAAGCCCUUUUGGCAGACGAGGGGCGAGAAGGUGUGGAUCCUGGCUUAGAUGCAGGACUUGACUUAGCCGCGCCUGCCAACAGAGGAUUGAGCAUCA
# B10: chr11:77340908:77340909:-_ENSG00000074201_ENST00000525064|hu_mus|FALSE|FALSE (ssRNA)
# RNA: GGGAGUUCUACAGUCCGACGAUCGUUUGGAUCCCUGGACACCGCAUGUAAACUAAUGGUGGGGUAUUCCAGUGAGAAUCCUAAUCCCGAACCAUCUAACCAGGACAGGCGGCUCUCCGCGAUGUAAAGCGUGCCGGUGCCGAGCAACAGAGGAUUGAGCAUCA
# B11: chr11:115359427:115359428:-_ENSMUSG00000020737_ENSMUST00000021083|mus_hu|motif|central (ssRNA)
# RNA: GGGAGUUCUACAGUCCGACGAUCUGCAGUUCACAAGCAUGGAGGAAACAGACAGAACGACAGCGUUCAGGACAGUCAGAGCGGACCCAAGACGAGGCUGGACUUGCCGCCAGGGGGAUUUCUUCUGGAUGGCACUGGGGCCGGCAACAGAGGAUUGAGCAUCA
# B12: chr11:63961690:63961691:+_ENSG00000168439_ENST00000305218|hu_mus|FALSE|FALSE (ssRNA)
# RNA: GGGAGUUCUACAGUCCGACGAUCUUCAUGUUUUAAACCUUCUUCAUAGGUUCGUUUGGCUUCCUCAAACCGGUUUAGGAAUUCAAGGGCUGCUGCUUUUCUUGAAUAACCCUUGCCCCAGUCAGGCUUCAGGUCAACAGUCUUCAACAGAGGAUUGAGCAUCA
# B13: chr13:42873775:42873776:+_ENSG00000023516_ENST00000025301|hu_hu|FALSE|FALSE (ssRNA)
# RNA: GGGAGUUCUACAGUCCGACGAUCAGAAGACGAAAAAAAUGUUUUCUGUAAAUCACUAUCUUUAUCUGAAGCAUUAGAUGACCUAUAGAAACUCCUUUGGGUCCAAGGCUCUGAAAUUGAUGUUGUGACUGAAGUUUUCACAGACAACAGAGGAUUGAGCAUCA
# B14: chr9:100389865:100389866:-_ENSG00000136925_ENST00000341170|hu_mus|FALSE|FALSE (ssRNA)
# RNA: GGGAGUUCUACAGUCCGACGAUCUAUCAGUGGGACAGGUUCCUUGCAGACAAGUAUCUUCCGCAAACCCUAGGCCUUUCCUGGGUCUCCCUUCACCAACUUGGCGCUGCUCCCCGCCCUCGAGCCCACGCCCCCCGGCGCGCGCAACAGAGGAUUGAGCAUCA
# B15: chr9:74904954:74904955:+_ENSMUSG00000007656_ENSMUST00000169492|mus_mus|FALSE|FALSE (ssRNA)
# RNA: GGGAGUUCUACAGUCCGACGAUCUCAAAAGGAAGAUACAGAAGAAAUCAAUACAACAGAGGUCCUGUUAAAUAAGAGUAACAUACAAAGCUGUAAUCAUGAGAAAGUAAAGAAAGCCAGAGCAUUAAAGCUGUAAAACUUGCUCAACAGAGGAUUGAGCAUCA
# B16: chr14:73742652:73742653:-_ENSG00000133961_ENST00000557597|hu_hu|FALSE|FALSE (ssRNA)
# RNA: GGGAGUUCUACAGUCCGACGAUCCCCCUUUACCUUUGGCAAGAUUACUUACAACUCAUACAACUUCUUAAUAUCUGAGAACUAUUUAAAAUAUUCUAAAUGCAUAAAAAUAAAGAUUUUGGCUUUUGAUAUAUAUAAUAUUUACAACAGAGGAUUGAGCAUCA
# B17: chr11:18422405:18422406:+_ENSG00000134333_ENST00000379412|hu_hu|motif|central (ssRNA)
# RNA: GGGAGUUCUACAGUCCGACGAUCCAGCUUGGAGUUUGCAGUUACAUUAUAGUCUUUGCCAGAGACAAUCUUUGGUGUUCGGAGGAAAAGGCUGCCAUGUUGGAGAUCCAUCAUCUCUCCCUUCAAUUUGUCUUCGAUGACAUCCAACAGAGGAUUGAGCAUCA
# B18: chr14:89338683:89338684:+_ENSG00000165533_ENST00000346301|hu_hu|hu_hu_hu_mus_False|58_108 (ssRNA)
# RNA: GGGAGUUCUACAGUCCGACGAUCGUGGUUGUUGUUGACCAGGGCCAGCCUGAAGCAUUGGUGGGCCAAGUUUGUAUCUCCUAUUCCCACAGCUAUGUGCCCCAGGUUGUACCAGACAUCAGCUGCCUCUUCUUCAUUUUCAGCCAACAGAGGAUUGAGCAUCA
# B19: chr2:198351390:198351391:-_ENSG00000144381_ENST00000345042|hu_hu|hu_hu_hu_mus_False|78_78 (ssRNA)
# RNA: GGGAGUUCUACAGUCCGACGAUCUCAUUCCCACCCUCCACAGAAAGGCUGCUUCUGUUCUCAUCUGUGGUGACACAGCGCUACAGUCCUGAUGCUCACAGAACAGUAGAGAUGCCUCAGUGAUUUAAGUUGAAAGCAGGACACCAACAGAGGAUUGAGCAUCA
# B20: chr4:34758383:34758384:-_ENSMUSG00000039967_ENSMUST00000047950|mus_mus|FALSE|FALSE (ssRNA)
# RNA: GGGAGUUCUACAGUCCGACGAUCUUCAUCAUCUGAACCAUCGUUGUCAUUAAACACUAUGAAAUCUGUUGAAUAAAGACUAUUCUUUUUUAUGGGUCGCUGUUCCUGUUUAGCCACAGUAUUAAUAUUAGUCUUUUGAUUUUCCAACAGAGGAUUGAGCAUCA
# B21: chr17:13115065:13115066:+_ENSMUSG00000068039_ENSMUST00000151287|mus_mus|FALSE|FALSE (ssRNA)
# RNA: GGGAGUUCUACAGUCCGACGAUCGAUACUUGCUCCAGAAGCUUUUGCAACAUGCUUCAGGUCUCGUUUUAAAACUCUCCUAACAGCCAUGGCACCAGCUUCCACAAAAUACUUGAGAUACAUAUCAUCAAUGCCACCAGUGGUCAACAGAGGAUUGAGCAUCA
# B22: chr15:31385891:31385892:-_ENSMUSG00000039100_ENSMUST00000090227|mus_mus|motif|central (ssRNA)
# RNA: GGGAGUUCUACAGUCCGACGAUCAUUCACUCCUAAACAGACACCCCUAGGCCUUAGUCACUCAUUUCCAUCUAAGGUUCGGUAGGAUUGUCAUGAUUACAAAAUGAGGCACUCAGACAGAUAGACAGGAAUGGAGACAUACAUCAACAGAGGAUUGAGCAUCA
# Target: T1, UNK ZnF1-3
# Assay: nsRBNS (natural sequence RNA bind-n-seq); RBNS binding buffer (assumed for nsRBNS): 25 mM Tris pH 7.5, 150 mM KCl, 3 mM MgCl2, 0.01% Triton X-100, 500 ug/ml BSA, 20 U/ml SUPERase-In, 4 C; UNK is unkempt and MSI1 is Musashi-1; names of the RNAs are library labels; protein concentration not given here; high values mean tight binding
row,Binder,binding signal
1,B1,0.508 enrichment R
2,B2,1.2 enrichment R
3,B3,0.799 enrichment R
4,B4,1.36 enrichment R
5,B5,0.693 enrichment R
6,B6,1.29 enrichment R
7,B7,1.1 enrichment R
8,B8,0.972 enrichment R
9,B9,0.536 enrichment R
10,B10,0.705 enrichment R
11,B11,1.45 enrichment R
12,B12,0.607 enrichment R
13,B13,0.809 enrichment R
14,B14,1.19 enrichment R
15,B15,2.34 enrichment R
16,B16,1.07 enrichment R
17,B17,0.638 enrichment R
18,B18,0.492 enrichment R
19,B19,1.4 enrichment R
20,B20,0.418 enrichment R
21,B21,0.985 enrichment R
22,B22,1.25 enrichment R
